Measurements as given in ChEMBL document CHEMBL1201862, “PubChem BioAssay data set” (2004).
Out of some 400,000 compounds screened, about 2,100 (0.53%) were called active. About 14% were inconclusive and are not listed. How the calls were made is not given here. Many of the other results were omitted from the sample, so actives are more common in it than they were.

biological target: Ataxin-2 (Homo sapiens) (UniProt Q99700); assay: qHTS for Inhibitors of ATXN expression.; format: functional
Sequence (Q99700 whole entry): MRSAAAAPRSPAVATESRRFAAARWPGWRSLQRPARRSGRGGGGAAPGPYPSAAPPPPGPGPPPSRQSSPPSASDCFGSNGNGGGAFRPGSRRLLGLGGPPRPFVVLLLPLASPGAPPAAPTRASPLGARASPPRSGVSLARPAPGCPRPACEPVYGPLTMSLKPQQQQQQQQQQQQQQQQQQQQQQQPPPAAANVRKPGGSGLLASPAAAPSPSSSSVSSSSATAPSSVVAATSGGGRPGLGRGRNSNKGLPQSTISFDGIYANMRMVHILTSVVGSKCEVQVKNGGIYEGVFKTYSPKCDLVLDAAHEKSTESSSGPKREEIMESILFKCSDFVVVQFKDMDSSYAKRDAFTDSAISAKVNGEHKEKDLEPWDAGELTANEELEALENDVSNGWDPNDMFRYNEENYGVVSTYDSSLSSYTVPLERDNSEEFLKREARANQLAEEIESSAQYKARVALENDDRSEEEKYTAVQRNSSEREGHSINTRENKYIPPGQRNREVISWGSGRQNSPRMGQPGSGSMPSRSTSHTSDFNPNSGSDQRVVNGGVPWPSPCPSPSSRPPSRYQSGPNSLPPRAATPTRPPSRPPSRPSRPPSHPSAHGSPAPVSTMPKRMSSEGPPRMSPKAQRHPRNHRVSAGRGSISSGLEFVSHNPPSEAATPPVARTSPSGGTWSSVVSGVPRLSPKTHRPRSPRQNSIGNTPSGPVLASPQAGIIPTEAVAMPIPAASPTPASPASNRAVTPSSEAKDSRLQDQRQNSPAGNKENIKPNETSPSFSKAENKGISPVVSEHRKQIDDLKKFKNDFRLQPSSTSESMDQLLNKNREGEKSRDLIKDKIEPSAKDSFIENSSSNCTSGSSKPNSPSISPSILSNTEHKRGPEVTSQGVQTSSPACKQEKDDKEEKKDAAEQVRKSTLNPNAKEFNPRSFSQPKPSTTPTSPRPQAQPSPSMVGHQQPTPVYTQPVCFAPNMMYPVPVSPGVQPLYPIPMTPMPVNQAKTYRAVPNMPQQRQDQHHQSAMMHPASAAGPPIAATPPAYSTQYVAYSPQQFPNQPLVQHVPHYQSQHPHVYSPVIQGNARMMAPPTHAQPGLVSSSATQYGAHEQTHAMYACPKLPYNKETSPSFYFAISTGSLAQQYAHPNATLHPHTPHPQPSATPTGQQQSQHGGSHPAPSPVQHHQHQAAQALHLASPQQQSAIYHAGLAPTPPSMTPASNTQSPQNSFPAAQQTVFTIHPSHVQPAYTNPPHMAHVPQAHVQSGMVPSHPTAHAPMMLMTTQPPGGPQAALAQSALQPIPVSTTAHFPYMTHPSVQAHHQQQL

SMILES	Potency
Cc1cc(S(=O)(=O)NC(C)C)ccc1OCC(=O)NCc1ccccc1	inactive
CCC(=O)Oc1ccc2c(C)c(Cl)c(=O)oc2c1	inactive
CCCn1nc(NC(=O)CC)c2cc3cccc(C)c3nc21	inactive
O=C1c2cccc3c(N4CCCCC4)ccc(c23)C(=O)N1c1cccc(O)c1	inactive
COc1cccc2c(=O)c3c(cnn3C)n(C)c12	inactive
C/C(CC(=O)Nc1cccc(C(F)(F)F)c1)=N\NC(=O)c1ccncc1	inactive
COC(=O)C1=CN(Cc2cccs2)C=C(C(=O)OC)C1c1ccc(OC)cc1OC	inactive
CCOc1ccc(CCNC(=O)CSCc2ccc(C)cc2)cc1OCC	inactive
CC(=O)Nc1sc(/C(C#N)=C/c2ccc(Cl)c(Cl)c2)nc1-c1ccc(C)cc1	inactive
COc1ccc(-c2cc(C(F)(F)F)n3nc(C(=O)NCCCN4CCOCC4)cc3n2)cc1	inactive
COC(=O)c1c(-c2ccc(N(C)C)cc2)sc2ccc(OC)cc12	inactive
Cc1cnc(NC(=O)CSc2nnc3ncccn23)s1	inactive
Cc1nnc(NC(=O)CSc2nnc(-c3ccco3)n2C(C)C)s1	inactive
[O-][n+]1onc2c1CCc1nnc(-c3ccccc3)cc1-2	39.8 µM (active)
Cn1c(C(=O)N2CCN(C(=O)c3ccco3)CC2)cc2c(=O)n3ccccc3nc21	inactive
c1ccc(-c2nc(CN3CCN(c4ccccn4)CC3)c[nH]2)cc1	inactive
Cc1csc2ncc(C(=O)N3CCc4ccccc43)c(=O)n12	inactive
O=C(CN1C(=O)c2cccc3cccc1c23)NC1CCCC1	inactive
Cn1c(=O)c([N+](=O)[O-])c(-n2ccnc2)c2ccccc21	23.8 µM (active)
O=C1C(=O)c2ccccc2C(O)=C1CCCCl	25.1 µM (active)
O=c1nc2c(O)cccn2c2c1c(O)nc1ccccc12	inactive
CCOC(=O)c1c(NC(=O)c2ccc(S(=O)(=O)N3CCCC(C)C3)cc2)sc2c1CC(C)(C)NC2(C)C (stereo not given)	inactive
CC(C)CC(N)c1csc(Nc2cc(Oc3ccccc3)ncn2)n1 (stereo not given)	39.8 µM (active)
CCOC(=O)C1(Cc2cccc(F)c2)CCN(Cc2cn(CC)nc2C)CC1	inactive
CCN(CC)c1ccc(/C=C2\CCC(/C=N/NC(=O)c3ccc(=O)n(C)c3)=C2N2CCOCC2)cc1	inactive

SMILES	Potency
CCc1ccc2oc(-c3ccc(OC)cc3)cc(=Nc3cccc(C(=O)O)c3)c2c1	inactive
COc1cccc2c1C(=O)c1c(O)c3c(c(O)c1C2=O)C[C@](O)(C(C)=O)C[C@H]3O[C@@H]1C[C@H](N)[C@H](O)[C@H](C)O1	1 µM (active)
O=C(CN(C(=O)CCC(=O)Nc1nccs1)c1ccccc1F)NCc1ccc(F)cc1	inactive
Cc1cc(C)c2c(CC(=O)O)c(C)[nH]c2c1	inactive
CCOC(=O)c1cc2c(=O)n3ccccc3nc2n(CC2CCCO2)/c1=N\C(C)=O (stereo not given)	inactive
Cc1ccc(-c2[nH]ncc2/C=N/n2c(COc3ccccc3C)nc3ccccc3c2=O)cc1	15.8 µM (active)
C[N+]1(CN2C(=O)C3C4C=CC(C4)C3C2=O)CCCCC1 (stereo not given)	inactive
CCCn1nc(NC(=O)C(C)C)c2cc3cc(OC)ccc3nc21	inactive
O=C(CCSc1ccc(Cl)cc1)Nc1cccnc1	inactive
Nc1ccc2nc(-c3ccccc3)c(-c3ccccc3)nc2c1	inactive
Cc1cccc(C2=NN(c3ccccc3)[C@@H](C(=O)N3CCOC3=O)[C@@H]2c2ccc(F)cc2)c1	inactive
CS(=O)(=O)c1ccc(C(=O)NNC(=O)c2ccccc2-n2cccc2)cc1	inactive
COC(=O)c1c(N=C(S)NNC(=O)c2ccc(Cl)s2)sc(C(=O)N(C)C)c1C	39.8 µM (active)
O=C(NCCOc1ccccc1Cl)c1cccc2c1C(=O)c1ccc(Cl)cc1S2(=O)=O	35.5 µM (active)
Clc1ccc(C(c2ccccc2)c2c[nH]c3ccccc23)s1 (stereo not given)	31.6 µM (active)
Oc1c(Cl)cc(Cl)cc1C1=NNC(c2ccc(Cl)cc2)C1 (stereo not given)	inactive
O=C(C[n+]1ccccc1)NN=Cc1cc(Br)cc(Br)c1O	inactive
S=C(c1ccc(-c2ccc(Br)cc2)o1)N1CCCCC1	inactive
Cc1ccc2nc3nc(NCC4CCCO4)c(C(=O)NC4CCCC4)cc3c(=O)n2c1 (stereo not given)	inactive
C[C@H](CO)N1C[C@H](C)[C@@H](CN(C)C(=O)Nc2ccc3c(c2)OCO3)Oc2c(NC(=O)Nc3ccc(C(F)(F)F)cc3)cccc2C1=O	22.4 µM (active)
O=C(OCC(=O)c1ccc[nH]1)c1cncc(Br)c1	inactive
C=C1C(=O)OC2C=C(CO)C3OC3C3OC3(C)CC(OC(=O)/C(=C/C)COC(C)=O)C12 (stereo not given)	16.8 µM (active)
CC(C)(NC(=O)c1cc(Cl)c2ccccc2c1O)C(=O)O	inactive
CC1(C)CC(=O)C2=C(C1)N1C(=C(C#N)C2c2ccc(Cl)cc2)N=C(N)c2ccccc21 (stereo not given)	22.4 µM (active)
CCCN(CC(=O)Nc1ccc(F)c(F)c1F)C(=O)CN1C(=O)NC2(CCCCC2)C1=O	inactive

SMILES	Potency
COc1cc2c(cc1OC)C1=C(C#N)CC/C(=N\S(=O)(=O)c3ccccc3)N1CC2	inactive
COc1ccccc1/C=C/C(=O)NCC(=O)N=Nc1c(O)[nH]c2ccccc12	inactive
CC1(C(=O)Nc2cccc3cccnc23)CCN1Cc1ccc(-c2ccccc2)o1 (stereo not given)	6.31 µM (active)
Cc1ccc(C(=O)NCCC(C)C)cc1NC(=O)c1nsc2ccccc12	25.1 µM (active)
COc1ccc(NC(=O)c2c(NCc3sccc3C)sc3c2CCCCC3)c(OC)c1	39.8 µM (active)
O=C(O)c1c2c(nc3ccccc13)/C(=C/c1ccc(O)cc1)CC2	inactive
O=C(c1cccc(Cl)c1)N1CCC(N2CCC(C(=O)N3CCCC3)CC2)CC1	8.91 µM (active)
COc1ccc(Cc2c(-c3ccc(OC)c(OC)c3)nc3c(C)cc(Br)cn23)c(C)c1	20 µM (active)
N=c1c(C(=O)NCC2CCCO2)cc2c(=O)n3ccccc3nc2n1Cc1ccc(F)cc1 (stereo not given)	inactive
Cc1cccc2sc(N(CCN3CCOCC3)C(=O)CCS(=O)(=O)c3ccccc3)nc12	39.8 µM (active)
CC(=O)c1c(COC(=O)c2ccc(C)cc2)nc2ccccc2[n+]1[O-]	inactive
Cc1ccc2[nH]c3c(c2c1)SC(C)(C)CC3=O	inactive
NC(=O)CC(NC(=O)Cc1cccc2ccccc12)c1ccc(NCCOc2ccccc2)c([N+](=O)[O-])c1 (stereo not given)	17.8 µM (active)
CCOc1ccc(-c2nnn(CCC#N)n2)cc1OC	inactive
COc1ccc([C@H]2C[C@@H](O)[C@H](n3cc(COC(=O)c4ccccc4)nn3)CN2CC2CCCCC2)cc1	28.2 µM (active)
COc1ccc(-c2nc3ccc(C)cn3c2CC(C)(C)C)cc1OC	12.6 µM (active)
N=c1oc2ccccc2cc1-c1nc(-c2ccccc2)cs1	inactive
O=C(OCC1OC(n2cc(Br)c(=O)[nH]c2=O)C(Br)C1O)c1ccccc1 (stereo not given)	inactive
COc1ccc(CN2CCN(CC3CC3)CC2CCO)c(C)c1C (stereo not given)	inactive
CCCCCCSc1ccc(-c2nc3cnccn3c2NC2CCCCC2)cc1	inactive
CS(=O)(=O)c1nc(-c2ccccc2)cc(C(F)(F)F)n1	35.5 µM (active)
Cc1ccccc1C(=O)OC1CCN(C)CC1	inactive
COc1ccc(Nc2ccc3c(c2)=NC2(CCCCC2)[N+]=3[O-])cc1	20 µM (active)
Cc1cc(C)c2c(N)c(C(=O)C(C)(C)C)sc2n1	inactive
N#CC1=C(N)Oc2cc(O)c(Cl)cc2C1c1cccnc1 (stereo not given)	inactive

SMILES	Potency
CC(C)Cn1c(SC(C)C(=O)NCC2CCCO2)nc2ccc(Cl)cc2c1=O (stereo not given)	inactive
COCCn1c(SCC(=O)NC2CC2)nc2ccccc21	inactive
CC(=O)Nc1nn(C)c2nc3ccc(C)cc3cc12	inactive
Cc1cc(C)c2nc(NCCCNC(S)=NCCCN(C)C)c(C#N)cc2c1	inactive
Cc1cccn2c(=O)c3cc(C(=O)NCC4CCCO4)c(=N)n(CC4CCCO4)c3nc12 (stereo not given)	inactive
c1ccc(N=NC2=NN(c3ccccc3)CS2)cc1	7.08 µM (active)
CCCCCC(=O)NC(=S)Nc1ccc(Cl)cn1	inactive
CC(C)(C)CC(C)(C)NCC(O)COCCOc1ccc(Br)cc1 (stereo not given)	39.8 µM (active)
Cc1ccc(Nc2nc(NCC3CC3)nc3ccsc23)c(C)c1	20 µM (active)
Cc1ccc(S(=O)(=O)NCCNc2ccc(Br)c(C)c2)cc1	inactive
Cc1ccc(C2C=C(c3ccccc3)Nc3ncnn32)cc1 (stereo not given)	inactive
CCC(=O)Nc1sc2c(c1C(N)=O)CCN(Cc1ccccc1)C2	inactive
CCOC(=O)C1=C(C)N=c2s/c(=C/c3ccc(OCC(=O)O)cc3)c(=O)n2C1c1ccc(OC)cc1OC (stereo not given)	inactive
CCCc1ccc(S(=O)(=O)N2CCC(c3nnc(-c4cccc(C)c4)o3)CC2)cc1	8.91 µM (active)
COc1ccc(NC(=O)CSCC(=O)NCCc2ccccn2)cc1	inactive
CC1C/C(=N\NC(=O)c2ccc([N+](=O)[O-])cc2)CC(C)(C)C1 (stereo not given)	inactive
Cc1ccccc1CN1CCN(Cc2cc3ccccc3o2)CC1CCO (stereo not given)	8.44 µM (active)
CCS(=O)(=O)c1nc(S(=O)(=O)c2ccc(C)cc2)c(N2CCN(C)CC2)s1	inactive
Nc1ccc2c(C(F)(F)F)cc(=O)oc2c1	inactive
CN(C)CCCN1c2ccc3ccccc3c2Sc2cccc(Cl)c21	37.7 µM (active)
CCOC(=O)c1cc2c(=O)n3ccccc3nc2n(C(C)C)/c1=N/C(=O)c1c(-c2ccccc2Cl)noc1C	inactive
CCC(C)N1C(=O)S/C(=C/c2ccc(N3CCOCC3)cc2C)C1=O (stereo not given)	inactive
CCOCCCn1c(=N)c(C(=O)NC2CCCCC2)cc2c(=O)n3ccccc3nc21	inactive
COc1cccc(-n2cnnc2SCC(=O)NC2CC2)c1	inactive
N#C/C(=C\c1ccc2c(c1)OCCO2)C(=O)Nc1nccs1	inactive
